Screens from PubChem BioAssay.
TRHR PAM: qHTS for Small Molecule Agonists and Allosteric Enhancers of Human TRH Receptor: Primary Screen for Enhancers; enhancement, % at 2 µM; Thyrotropin-releasing hormone receptor (Homo sapiens), P34981; 360,000 tested, 0.66% active; TRHR cells, fluo-8 calcium fluorescence, EC20 TRH enhancement; AID 493056, 2011; in the data active = enhancement above about 30%; note: 0% is about no effect
Target sequence (P34981 whole entry, looked up): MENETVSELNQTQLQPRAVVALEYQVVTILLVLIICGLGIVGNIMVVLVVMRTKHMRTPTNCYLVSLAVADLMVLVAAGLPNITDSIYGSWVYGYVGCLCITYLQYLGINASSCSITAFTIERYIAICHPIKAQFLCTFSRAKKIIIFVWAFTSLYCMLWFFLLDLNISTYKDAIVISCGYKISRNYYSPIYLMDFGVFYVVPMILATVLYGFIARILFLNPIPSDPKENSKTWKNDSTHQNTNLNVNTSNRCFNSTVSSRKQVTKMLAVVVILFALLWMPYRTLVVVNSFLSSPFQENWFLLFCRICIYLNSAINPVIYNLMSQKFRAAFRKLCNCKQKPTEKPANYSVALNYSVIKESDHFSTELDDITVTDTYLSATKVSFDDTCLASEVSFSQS
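TRHR-expressing cells loaded with fluo-8 calcium dye were read kinetically (ex 480/em 530) during compound addition, then stimulated with an EC20 of TRH (10 nM final). Enhancement of the Gq-mediated intracellular calcium response was scored.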
TRHR agonist: qHTS for Small Molecule Agonists and Allosteric Enhancers of Human TRH Receptor: Primary Screen for Agonists | TRHR cells, calcium flux fluo-8, FDSS agonist mode | 360,000 tested, 0.18% active | activation, % at 2 µM | Thyrotropin-releasing hormone receptor (Homo sapiens), P34981; note: 0% is about no effect
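TRHR-expressing cells loaded with fluo-8 calcium dye; 23 nL library compound pin-transferred, kinetic FDSS fluorescence (Ex 480/Em 530) recorded about 180 s for agonist-induced calcium release, before a 10 nM TRH EC20 addition for potentiator mode.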
D1 antag: Antagonist of Human D 1 Dopamine Receptor: qHTS | D(1A) dopamine receptor (Homo sapiens), P21728 | HEK293 TREx D1 cells, calcium flux, dopamine EC80; stronger effect = lower value | activity change, negative = inhibition, % at 10 µM | 360,000 tested, 3.2% active | AID 504652, 2011; in the data active = activity change below about -30%; note: % is set by controls: 0 for no effect and ±100 for the full control effect
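Tetracycline-induced HEK293 Trex D1 cells, force-coupled to calcium, dye-loaded; compounds added and read 180 s, then EC80 dopamine added and calcium flux tracked kinetically another 180 s.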
D1 PAM: Potentiators of Human D1 Dopamine Receptor: qHTS; D(1A) dopamine receptor (Homo sapiens), P21728; HEK293 TREx D1 cells, calcium flux, dopamine EC20 potentiation; potentiation, % at 10 µM; 360,000 tested, 0.036% active; in the data active = potentiation above about 30%; note: 0% is about no effect
D1 agonist: Allosteric Agonists of the Human D1 Dopamine Receptor: qHTS; HEK293 T-REx D1 cells, calcium flux, agonist mode; activation, % at 2 µM; 360,000 tested, 1% active; AID 504660, 2011; note: 0% is about no effect
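Tetracycline-induced HEK293 TREx D1 cells, force-coupled to calcium signalling, were dye-loaded with a no-wash calcium kit. Compound was pin-added after a 10 s baseline. Fluorescence was read kinetically at 1 cycle/s for 180 s, with calcium rises flagged as agonism.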
Numbers without * were called inactive; ! = a repeat was not active. Sampled rows, rich in hits. Any-hit rate of the full collection: about 4.6%. Cut-off read from the data, not from the text of the source, unless noted: active = activation above about 30%; inactive = the rest.

CCOC(=O)C1CCN(c2ncnc3c2[nH]c2cccc(OC)c23)CC1 was read as TRHR PAM 9, TRHR agonist 0, D1 antag -11, D1 PAM -4 and D1 agonist 0.
Screening COc1ccc(C)cc1NCc1cc(=O)oc2cc(-c3ccccc3)c(O)cc12 returned TRHR PAM 1, TRHR agonist 1, D1 antag -30*, D1 PAM -1 and D1 agonist 2.
Screening COc1cccc(CNC(=O)Cn2c(=O)c3cccn3c3ccccc32)c1 returned TRHR PAM -2, TRHR agonist 0, D1 antag 4, D1 PAM -2 and D1 agonist 2.
`CCC1CCCCN1CCCNC(=O)c1cn(CC)c2ccc(S(=O)(=O)N(C)C3CCCCC3)cc2c1=O` (stereo unspecified) gave TRHR PAM 7, TRHR agonist 0, D1 antag -38*!, D1 PAM -4 and D1 agonist 0.
N#C/C(=C\c1ccc(O)cc1)C(=O)NCc1ccccc1 was read as TRHR PAM -8, TRHR agonist 0, D1 antag -19, D1 PAM 0 and D1 agonist 15.
Screening COc1cccc(NC(=O)COc2cccc(-n3cnnn3)c2)c1 returned TRHR PAM 11, TRHR agonist -1, D1 antag 12, D1 PAM 2 and D1 agonist 0.
Screening COc1ccc(NC(=O)Cn2nnc(C(=O)Nc3ccccc3C)c2N)cc1 returned TRHR PAM 3, TRHR agonist 0, D1 antag -64*, D1 PAM -6 and D1 agonist 1.
Screening COc1ccccc1C1CC(c2cccc(NS(C)(=O)=O)c2)=NN1S(=O)(=O)c1ccccc1 (stereo unspecified) returned TRHR PAM 31*, TRHR agonist 0, D1 antag -4, D1 PAM -4 and D1 agonist 9.
`C=COCCNC(=O)Nc1ccc(Cl)c(Cl)c1` gave TRHR PAM 15, TRHR agonist -1, D1 antag -57*, D1 PAM -2 and D1 agonist 47*.
Screening O=C(COCc1cc(-c2ccc3c(c2)OCO3)on1)Nc1cc(C(F)(F)F)ccc1Cl returned TRHR PAM 2, TRHR agonist 3, D1 antag -7, D1 PAM -2 and D1 agonist 33*.
Cc1ccc(C(=O)COC(=O)CNC(=O)C(c2ccccc2)c2ccccc2)cc1[N+](=O)[O-] was read as TRHR PAM -20, TRHR agonist 0, D1 antag -3, D1 PAM 7 and D1 agonist 3.
CCN(CC)S(=O)(=O)c1ccc(S(=O)(=O)N(Cc2ccccn2)Cc2ccco2)cc1 was read as TRHR PAM 1, TRHR agonist -1, D1 antag -56*, D1 PAM -12 and D1 agonist 31*.
For Cc1cccc(OCCSCc2nc3ccccc3[nH]2)c1 the results were TRHR PAM -5, TRHR agonist -1, D1 antag -13, D1 PAM -4 and D1 agonist 8.
CC(=O)c1ccc(NC(=O)/C=C/c2ccc(C)cc2)cc1 was read as TRHR PAM -3, TRHR agonist 0, D1 antag -9, D1 PAM -5 and D1 agonist 4.
For O=C(C1=C[C@H](c2ccc(Br)cc2)C[C@H](OCc2ccc(CO)cc2)O1)N1CCOCC1 the results were TRHR PAM 4, TRHR agonist 0, D1 antag -33*, D1 PAM -2 and D1 agonist 2.
`CCOC(=O)c1ccccc1NC(=O)CC(C)CC(=O)O` (stereo unspecified) gave TRHR PAM -1, TRHR agonist 1, D1 antag 8, D1 PAM -9 and D1 agonist 7.
`Cc1nc(N2CCCC2)c2c(C(=O)Nc3ccc(C)c(Cl)c3)c(C)oc2n1` gave TRHR PAM -9, TRHR agonist -1, D1 antag 4, D1 PAM -4 and D1 agonist 0.
Screening CSc1ccc(/C=N/Nc2nc(C)cc(=O)[nH]2)cc1 returned TRHR PAM -5, TRHR agonist 0, D1 antag -30*, D1 PAM -11 and D1 agonist 4.
`CCC1=NN(C(=O)Cc2ccccc2)C(O)(c2ccncc2)C1` (stereo unspecified) gave TRHR PAM 26, TRHR agonist -1, D1 antag -41*, D1 PAM -3 and D1 agonist 15.
For O=C(Nc1csc([N+](=O)[O-])c1)Nc1ccccc1Cl the results were TRHR PAM -4, TRHR agonist 0, D1 antag -31*, D1 PAM -9 and D1 agonist 13.
COc1ccc(OC)c(NC(=O)CN2C(=O)NC3(CCCc4ccccc43)C2=O)c1 (stereo unspecified) was read as TRHR PAM -3, TRHR agonist 0, D1 antag 2, D1 PAM -1 and D1 agonist -1.
`CCOc1cc(C(=O)NCCc2csc(-c3ccc(C)cc3)n2)cc(OCC)c1OCC` gave TRHR PAM 4, TRHR agonist -1, D1 antag -19, D1 PAM -5 and D1 agonist 2.
`Cc1cc(C(=O)OCC(=O)NCc2cccs2)c2ccccc2n1` gave TRHR PAM 0, TRHR agonist 0, D1 antag -31*, D1 PAM -1 and D1 agonist 8.
CCOC(=O)c1cc(-c2ccccc2)sc1NC(=O)CC(C)C was read as TRHR PAM -2, TRHR agonist 1, D1 antag -31*, D1 PAM -6 and D1 agonist 2.
`Cc1occc1C(=O)NC1CCCc2ccccc21` (stereo unspecified) gave TRHR PAM 7, TRHR agonist -1, D1 antag -17, D1 PAM 0 and D1 agonist 5.
Screening Cc1cccc(-n2c(C)cc(/C=C3\NC(=O)NC3=O)c2C)c1 returned TRHR PAM 8, TRHR agonist 0, D1 antag -40*, D1 PAM -8 and D1 agonist 0.
`Cc1cc(C(=O)CSc2nnc3c(Cl)cc(Cl)cn23)c(C)n1C` gave TRHR PAM -4, TRHR agonist 0, D1 antag -31*, D1 PAM 3 and D1 agonist 1.
For Cc1nc(C)c(-c2ccc(SCC(=O)Nc3cccc(F)c3)nn2)s1 the results were TRHR PAM 7, TRHR agonist -1, D1 antag -32*, D1 PAM 2 and D1 agonist 10.
